Screening results as filed in PubChem.
In the library only some 12% were active in any assay of this set; here they are far more common.
Sfp PPTase inh: Sfp phosphopantetheinyl transferase inhibition | Q9F4F7 | Biochemical Sfp PPTase activity, qHTS | Potency, µM, for the others: largest response in the series, negative = inhibition, usual class: inhibitors | 310,000 tested, 3.5% active | AID 1490;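 further: the enzyme is Sfp with the accession as filed and its product quenches rhodamine fluorescence; 0% = enzyme reaction without inhibitor and -100% = no enzyme wells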
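With Hepes-Na pH 7.6 buffer containing 10 mM MgCl2, Sfp (15 nM) modified BHQ-2-YbbR (12.5 uM) using rhodamine-CoA (5 uM). Two reads 30 minutes apart at 525/598 nm yielded each well's rate.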
HP1b binding inh: blocks HP1-beta chromodomain binding to methylated histone tails; P83916; AlphaScreen HP1-beta / biotin-H3K9me3 peptide binding; Potency, µM (highest dose often 114 µM), for inactives: at the highest dose activity change, negative = inhibition, hits mostly inhibitors; 390,000 tested, 0.56% active; further: nearly all actives have a fitted effect of over 70% in size
Target sequence (P83916 whole entry, looked up): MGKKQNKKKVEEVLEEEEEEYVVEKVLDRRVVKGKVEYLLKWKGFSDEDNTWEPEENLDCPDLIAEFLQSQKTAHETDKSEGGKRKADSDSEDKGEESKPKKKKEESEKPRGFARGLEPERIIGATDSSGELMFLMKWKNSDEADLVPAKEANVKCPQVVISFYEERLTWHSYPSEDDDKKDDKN
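Compound inhibition of the preformed complex between 50 nM HP1-beta and 50 nM biotinylated H3K9me3 peptide was read by AlphaScreen. Buffer was PBS pH 7.4 with 0.01% Tween-20. Incubations ran 30 min at room temperature, with 10 ug/mL donor/acceptor beads.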
BAZ2B block: inhibitors of human BAZ2B bromodomain; Q9UIF8; AlphaScreen BAZ2B-H3K14Ac peptide displacement; Potency, µM (highest dose often 114 µM), for the others: top-dose activity change, negative = inhibition, hits mostly inhibitors; 360,000 tested, 4.4% active; AID 504333; further: on the % scale 0 is the no-effect control and ±100 the full control effect; nearly all actives have a fitted effect of over 60% in size
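In this displacement format the biotinylated H3(5-23) peptide acetylated at Lys14 serves as ligand at 50 nM, with BAZ2B at 50 nM in PBS pH 7.4 containing 0.01% Tween-20. Donor and acceptor beads are 10 ug/mL final.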
JMJD2A Tudor: blocks the human JMJD2A Tudor domain. O75164. AlphaScreen JMJD2A-Tudor / H3K4me3 peptide binding. Potency, µM (highest dose often 114 µM), for the others: top-dose activity change, negative = inhibition, actives largely listed as inhibitors. 390,000 tested, 4.4% active. AID 504339; further: on the % scale 0 is the no-effect control and ±100 the full control effect; nearly all actives have a fitted effect of over 50% in size
G9a block: blocks human histone lysine methyltransferase G9a; 350,000 tested, 8.8% active; Q96KQ7; G9a H3K9 monomethylation, AlphaScreen, 2 h; Potency, µM (highest dose often 102 µM), for the others: at the top dose activity, negative = inhibition, hits mostly inhibitors; further: on the % scale 0 is the no-effect control and ±100 the full control effect; nearly all actives have a fitted effect of over 75% in size
Target sequence (Q96KQ7 913-1193 limits assumed): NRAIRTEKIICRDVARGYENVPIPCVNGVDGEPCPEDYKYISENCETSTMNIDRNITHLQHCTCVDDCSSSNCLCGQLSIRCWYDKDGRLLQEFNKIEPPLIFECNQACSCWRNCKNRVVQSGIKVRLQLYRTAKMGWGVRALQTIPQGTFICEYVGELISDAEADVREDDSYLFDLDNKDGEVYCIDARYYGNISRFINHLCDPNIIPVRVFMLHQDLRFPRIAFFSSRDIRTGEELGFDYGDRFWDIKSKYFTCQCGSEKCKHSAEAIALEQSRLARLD
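Step 1: enzyme (final 20 nM) with compound, 15 min RT. Step 2: substrate peptide 500 nM and SAM 20 uM, 2 h RT. Step 3: anti-H3K9me1 antibody and AlphaScreen beads, 10 min, then plate read.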
* marks the source's active call; other numbers are inactive results; ? = inconclusive; · = not tested or not shown; [ ] = another dose, or the depositor's remark. The call rests on the fitted dose curve; in most records, active means well fitted curve in the direction sought with a large enough effect; inconclusive means small, poorly fitted or top-dose-only effect, or another doubt; inactive means no such curve, though single readings can be large; an effect the other way counts as inactive or inconclusive. Potency means the concentration at half of the fitted maximal effect.

SMILES | Sfp PPTase inh | HP1b binding inh | BAZ2B block | JMJD2A Tudor | G9a block
O=C(c1ccccc1F)N1CCN(c2cnn(-c3cccc(Cl)c3)c(=O)c2Cl)CC1 | 11% | -9% | 7% | -10%[11.4 µM] | 0%
CC(C)COP(=O)(c1ccc(N(C)C)cc1)C(O)c1ccc(N(C)C)cc1 (stereo not given) | 10% | 1% | -36% | ? | 40µM*
COc1cc(/C=C(\C#N)c2nc3c(s2)CCCC3)ccc1O | -21% | · | 56µM* | · | ?
Cc1cccc(N=Nc2c(N)n[nH]c2-c2ccc(Cl)cc2)c1 | 11% | -17% | ? | ? | 22%[0.501 µM]
CCOC(=O)CC1=NN(c2ccccc2)C(=O)/C1=C\c1ccc(N(C)C)cc1 | 7% | ? | 5.6µM* | 10µM* | 4.5µM*
COCCn1c(=O)[nH]c2cc(C(=O)NCCN3CCN(c4ccc(OC)cc4)CC3)ccc2c1=O | -12% | 22% | -6% | 18%[57.1 µM] | 10µM*
O=C(c1ccco1)N1CCN(C(=O)C2CCN(S(=O)(=O)c3cccs3)CC2)CC1 | -23% | 8% | -1% | -9% | -1%
Cc1ccccc1C(=O)NCC(=O)OCC(=O)NC(C)C1CC2CCC1C2 (stereo not given) | · | 25% | 5% | 1% | 20%[59 µM]
CCCCN(CCCC)c1nc(-c2ccncc2)nc2ccccc12 | -20% | 136% | 16% | 77% | 191%
CC1C(=O)N2CCCc3cc(S(=O)(=O)N(C)c4ccccc4)cc1c32 (stereo not given) | -18% | 36% | 56µM* | -22% | ·
COC(=O)c1nn(-c2ccc(OC)cc2)c(=O)cc1O | -16% | -10% | -18% | -19% | -42%
COc1ccc(/C=C2\Sc3ccc(C(=O)N4CCN(Cc5ccccc5)CC4)cc3N(C)C2=O)cc1OC | -2% | -28%[57 µM] | ? | ? | 71µM*
CCCC1NC(C(=O)O)Cc2c1[nH]c1ccccc21 (stereo not given) | -17% | -4% | -4% | 16µM* | ·
CCC1=NNc2cccc3c(OC)ccc1c23 | 32µM* | · | 28µM* | · | 25µM*
OCCNc1nc2ccc(Cl)cc2[nH]1 | -6% | 27% | 16% | -1% | ?
O=C(NC(=S)N(CC1CCC1)CC1CCCO1)c1cccc([N+](=O)[O-])c1 (stereo not given) | -2% | -4% | ? | -35% | 50µM*
O=C(O)c1ccccc1Nc1ccccc1C(=O)O | 7% | -6% | -9% | ? | 79µM*
O=C1/C(=C/c2ccco2)SC(=S)N1CC1CCCO1 (stereo not given) | 18µM* | 35µM* | 35µM* | 25µM* | ?
O=C(NCc1cccnc1)c1ccc(-c2cc(Cl)ccc2Cl)o1 | 56µM* | 50% | ? | -26% | ·
N#C/C(=N\Nc1cccc([N+](=O)[O-])c1)C(=O)c1ccc(Br)cc1 | -6% | ? | 40µM* | 40µM* | 45µM*
Cc1ccc(-c2csc(N3CCN(CCCn4c(C(F)(F)F)nc5ccccc54)CC3)n2)cc1 | -2% | -4% | -38% | -34% | 45µM*
CCc1cccc2c(C(=O)CSc3nncn3C)c[nH]c12 | 17% | 28% | 4% | -4% | 11%
O=C(NNc1ccc([N+](=O)[O-])cc1)Nc1ccccc1 | ? | ? | -27% | -30% | ?
CCOC(=O)c1ccc(Oc2nc(C)nc3c2oc2ccccc23)cc1 | · | 36% | 5% | -8% | 4%[59 µM]
O=C1C=C(c2ccc3ncccc3c2)C[C@@H](c2ccc3c(c2)OCO3)C1 | · | 11% | ? | ? | 3%[2.33 µM]
SMILES | Sfp PPTase inh | HP1b binding inh | BAZ2B block | JMJD2A Tudor | G9a block
Cc1c(-c2ccccc2)c(=O)oc2c(CN3CCCC3)c(O)ccc12 | · | 15%[57 µM] | 8% | -18% | 8%[59 µM]
CCCCCC(=O)N(O)C1CC(=O)N(c2ccccc2)C1=O (stereo not given) | 13µM* | -78% | -29% | 22µM* | 1.4µM*
CC(C)c1nnc(NC(=O)CS(=O)(=O)Cc2ccccc2)s1 | -27% | 0% | ? | -6% | ·
Cc1ccc(NC(=O)Cn2c(=S)[nH]c3ccccc32)cc1 | 45µM* | ? | 0% | -2% | 3.5µM*
CCn1c2ccccc2c2cc(CN3CCN(S(=O)(=O)CC)CC3)ccc21 | ? | · | 20µM* | · | 11µM*
CCOc1ccc2nc(Cl)c(CN(C(C)=O)C3CCCCC3)cc2c1 | 16% | 20% | -3% | -15% | 27%
Cn1c(N)c(C(=O)COC(=O)c2cc(C(F)(F)F)nc3ccccc23)c(=O)n(Cc2ccccc2)c1=O | 21% | 20% | -26% | -29% | ?
COc1ccc(C(=O)c2nc3c(n2O)CCCC3)cc1OC | -23% | 1% | -27% | 50µM* | ?
CCOC(=O)/C=C1/SCC(=O)N1CC(=O)Nc1ccccc1OC(F)F | · | 38% | · | -2% | ·
Cc1ccc(O)c(C(=O)c2cc(C(=O)NCCc3ccccc3)c(=O)n(CCc3ccccc3)c2)c1 | 13% | -1% | -12% | -22% | -18%[59 µM]
COC(=O)/C=C/c1c(C)nc(NCc2ccccc2)nc1Cl | 0% | 3% | ? | -25% | 50µM*
CCn1nc(C(=O)Nc2cc(Cl)ccc2-n2cncn2)c2ccccc2c1=O | · | 29% | 9% | -17% | ?
Cc1sc2nc3c4ccccc4c(NCc4ccco4)nn3c(=O)c2c1C | 18µM* | 30% | 19% | 8% | -29%[59 µM]
Cc1cn2c(=O)cc(COC(=O)c3ccccc3F)nc2s1 | · | 31% | -3% | -6% | 7%[59 µM]
COc1ccc(CCn2c(-c3ccco3)nc3nc4ccccc4nc32)cc1 | 35µM* | 22% | 15% | -8% | -39%[12.7 µM]
O=C(/C=C/c1cn(-c2ccccc2)nc1-c1cccnc1)c1ccco1 | -10% | 5% | ? | ? | -32%
C=C1C(=O)OC2C=C(C)CCC=C(C)CCC12 (stereo not given) | -17% | · | · | · | ·
CCOC(=O)/C(=N\Nc1ccccc1Cl)N1CC(C)OC(C)C1 (stereo not given) | -20% | 49% | ? | -2% | 1%[59 µM]
NS(=O)(=O)c1ccc(NC(=O)CCCCC(=O)Nc2ccc(S(N)(=O)=O)cc2)cc1 | 1% | 63% | -3% | 89µM* | 9%
O=C(O)c1cc(N/N=C/c2cccc3ccccc23)ccc1Cl | -1% | 4% | -10% | -16% | ?
Cc1nc(NC(=O)CSc2cc(C)c3ccccc3n2)c(Cl)cc1Cl | ? | 22% | 0% | -27% | 45µM*
COc1ccc(C(=O)/C=C2/C(=O)Nc3ccccc32)c(OC)c1 | 56µM* | -33% | ? | -22% | -41%[12.7 µM]
O=c1[nH]c2ccc(Cl)cc2c(-c2ccccc2)c1SC(=S)N1CCOCC1 | 11µM* | -20% | -34% | ? | ?
COc1ccccc1CNC(=O)c1cc2cc(S(=O)(=O)N3CCCCC3)ccc2n1C | · | 23%[57 µM] | -3% | -5% | 5%[59 µM]
COc1cccc(C2C3=C(N=c4s/c(=C\c5cccc(O)c5)c(=O)n42)c2ccccc2CC3)c1OC (stereo not given) | 5% | ? | -10% | ? | ?
C[C@@H]1COC(=O)[C@@H](Cc2ccc(F)cc2)CC/C=C\C[C@@H](CC(=O)NCCO)C(=O)N1 | · | 25% | · | -22% | ·
